Compound activity: PubChem BioAssay, National Center for Advancing Translational Sciences (NCATS)
KB-3-1 tox: kills parental KB-3-1 adenocarcinoma cells. KB-3-1 viability, CellTiter-Glo ATP luminescence, 72 h. Potency, µM (series often up to 46.1 µM), usual class: cytotoxic. 400,000 tested, 1.4% active; also: nearly all actives have a fitted effect of over 60% in size
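Viability of parental KB-3-1 cells, measured by CellTiter-Glo luminescence, followed a 72 h incubation at 37 °C with pinned compounds in phenol-red-free DMEM containing 10% FBS.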
MCF10A rereplic: inducers of DNA re-replication in MCF 10A breast cells | MCF 10A DNA re-replication, Hoechst nuclear intensity, 48 h | 350,000 tested, 2.9% active | Potency, µM (series often up to 46.1 µM), usual class: activators | AID 624296; also: nearly all actives have a fitted effect of over 50% in size
HT1080 IDH1KD tx: toxicity to HT-1080 IDH1 knockdown cells (counter line); HT-1080 IDH1 knockdown viability, ATP luminescence, 48 h; 360,000 tested, 2% active; Potency, µM (titrated, usually from 46.1 µM), hits mostly cytotoxic; AID 686971
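In this qHTS, HT-1080 cells depleted of IDH1 are exposed for 48 h at 37 °C to compound titrations. Toxicity is scored from CellTiter-Glo luminescence, with DMSO as full viability and medium alone as none.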
KB-V1 MDR tox: kills drug-selected multidrug resistant KB-V1 cells | KB-V1 MDR cells viability, CellTiter-Glo, 72 h | Potency, µM (top dose mostly 46.1 µM), hits mostly cytotoxic | 400,000 tested, 3.4% active | AID 1347076; also: nearly all actives have a fitted effect of over 60% in size
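KB-V1 cells (P-gp-expressing MDR subline of KB-3-1) in phenol-red-free DMEM with 10% FBS were exposed to library compounds over a concentration series for 72 h at 37 degrees C. Viability read by CellTiter-Glo luminescence; concentration-effect curves fitted after normalization.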
HT1080NT lethal: kills 2HG-producing HT-1080-NT fibrosarcoma cells; HT-1080-NT fibrosarcoma viability, CellTiter-Glo ATP luminescence, 48 h; Potency, µM (top dose mostly 46.1 µM), actives largely listed as cytotoxic; 360,000 tested, 1.6% active; AID 686970;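 also: NT is the 2HG producing partner of a matched IDH1 knockdown line; nearly all actives have a fitted effect of over 55% in size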
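Read-out is CellTiter-Glo luminescence after 10 minutes at room temperature, following 48 hours' compound treatment of HT-1080-NT cells (750 cells/well, RPMI, 5% FBS, 37 degrees C).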
SW480 rerep: induces DNA re-replication in SW480 colon adenocarcinoma cells; AID 624297; SW480 DNA re-replication, Hoechst DNA content imaging, 48 h; 340,000 tested, 1.8% active; Potency, µM (series often up to 46.1 µM), most hits filed as activators; also: nearly all actives have a fitted effect of over 55% in size
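Per well, 250 cells were exposed to pinned compound for 48 hr. Nuclear DNA was visualised with Hoechst (40 min, 37 C) and total object intensity recorded by fluorescence scanning.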
Numbers stand for hits; [ ] = remark or other dose. Hits are enriched below; roughly 8% of the tested compounds scored in any of these assays. Calls follow the shape of the dose curve; as a rule, active = well fitted curve in the direction sought with a large enough effect; inconclusive = small, poorly fitted or top-dose-only effect, or another doubt; inactive = no such curve, though single readings can be large; an effect the other way counts as inactive or inconclusive.

Cn1c(-c2cccc([N+](=O)[O-])c2)[n+](C)c2ccccc21 was read as KB-3-1 tox inactive, MCF10A rereplic inactive, HT1080 IDH1KD tx inactive, KB-V1 MDR tox inactive, HT1080NT lethal inactive and SW480 rerep inactive.
`Cc1ccc(Nc2nc3ccccc3n3nnnc23)cc1` gave KB-3-1 tox inactive, MCF10A rereplic inconclusive, HT1080 IDH1KD tx inactive, KB-V1 MDR tox inactive, HT1080NT lethal inactive and SW480 rerep inactive.
`Oc1cccc(Nc2nc(O)c(/C=C3\C=Nc4ccccc43)s2)c1` gave KB-3-1 tox inactive, MCF10A rereplic inconclusive, HT1080 IDH1KD tx inconclusive, KB-V1 MDR tox inactive, HT1080NT lethal inconclusive and SW480 rerep inconclusive.
`O=C(Cn1nc(-c2ccccc2Cl)ccc1=O)Nc1ccccc1-c1ccccc1` gave KB-3-1 tox inactive, MCF10A rereplic inactive, HT1080 IDH1KD tx inactive, KB-V1 MDR tox inconclusive, HT1080NT lethal inactive and SW480 rerep inconclusive.
`CC(C)(C)N=Cc1c(O)ccc2oc3c(c12)CCCC3` gave KB-3-1 tox inactive, MCF10A rereplic inactive, HT1080 IDH1KD tx inactive, KB-V1 MDR tox inactive, HT1080NT lethal inconclusive and SW480 rerep inactive.
`CC(=O)/C(=N\Nc1ccccc1)Sc1cccc2cccnc12` gave KB-3-1 tox inactive, MCF10A rereplic inactive, HT1080 IDH1KD tx inactive, KB-V1 MDR tox inactive, HT1080NT lethal inactive and SW480 rerep inactive.
For Cc1ccc(S(=O)(=O)N[C@@H](CC(C)C)C(=O)NCc2ccco2)cc1 the results were KB-3-1 tox inactive, MCF10A rereplic inactive, HT1080 IDH1KD tx inactive, KB-V1 MDR tox 15µM, HT1080NT lethal inactive and SW480 rerep inactive.
For Cc1ccc(S(=O)(=O)c2c(C)nn(C(C)(C)C)c2OC(=O)c2ccco2)cc1 the results were KB-3-1 tox inactive, MCF10A rereplic 13µM, HT1080 IDH1KD tx inconclusive, KB-V1 MDR tox inactive, HT1080NT lethal 23µM and SW480 rerep inactive.
COc1ccc(-c2cc(C(=O)OCC(=O)N3CCCC3)c3ccccc3n2)cc1 was read as KB-3-1 tox inactive, MCF10A rereplic inactive, HT1080 IDH1KD tx inconclusive, KB-V1 MDR tox inconclusive, HT1080NT lethal inconclusive and SW480 rerep inactive.
Screening CC1c2cc3c(cc2CCN1CC(=O)Nc1ccccc1)OCCCO3 (configuration not stated) returned KB-3-1 tox inconclusive, MCF10A rereplic inactive, HT1080 IDH1KD tx inactive, KB-V1 MDR tox inconclusive, HT1080NT lethal inactive and SW480 rerep inactive.
Screening CCCc1nc2c([nH]1)c(=O)n(C)c(=O)n2C returned KB-3-1 tox inactive, MCF10A rereplic inactive, HT1080 IDH1KD tx inactive, KB-V1 MDR tox inactive, HT1080NT lethal inconclusive and SW480 rerep inactive.
Screening CCCCC(=O)N/N=C/c1ccc(-c2ccc([N+](=O)[O-])cc2)o1 returned KB-3-1 tox inactive, MCF10A rereplic inactive, HT1080 IDH1KD tx inactive, KB-V1 MDR tox inactive, HT1080NT lethal inactive and SW480 rerep inactive.
`CCOc1ccc(NC(=O)CN(C)C(=O)CCNC(=O)c2ccc(Br)cc2)cc1OCC` gave KB-3-1 tox inactive, MCF10A rereplic inactive, HT1080 IDH1KD tx inactive, KB-V1 MDR tox inactive, HT1080NT lethal inactive and SW480 rerep inactive.
For O=C(NN=Cc1c(O)ccc2ccccc12)C1CC1 the results were KB-3-1 tox inconclusive, MCF10A rereplic inactive, HT1080 IDH1KD tx 12µM, KB-V1 MDR tox inconclusive, HT1080NT lethal inconclusive and SW480 rerep inconclusive.
`COc1cc(C(=S)N2CCCCC2)ccc1O` gave KB-3-1 tox inactive, MCF10A rereplic inactive, HT1080 IDH1KD tx inactive, KB-V1 MDR tox inactive, HT1080NT lethal inactive and SW480 rerep inconclusive.
Screening CCOC(=O)CSc1nc(C)c2ccc(C)cc2n1 returned KB-3-1 tox inactive, MCF10A rereplic inactive, HT1080 IDH1KD tx inactive, KB-V1 MDR tox inactive, HT1080NT lethal inactive and SW480 rerep inactive.
`CCC1CSC(Nc2ccc(C(=O)/C=C/c3ccc(Br)cc3)cc2)=N1` (configuration not stated) gave KB-3-1 tox inactive, MCF10A rereplic 16µM, HT1080 IDH1KD tx 18µM, KB-V1 MDR tox inconclusive, HT1080NT lethal inconclusive and SW480 rerep inconclusive.
For Cc1ccc(NC(=S)N/N=C/c2c(C)[nH]c3ccccc23)cc1 the results were KB-3-1 tox inactive, MCF10A rereplic 18.4µM, HT1080 IDH1KD tx inconclusive, KB-V1 MDR tox inactive, HT1080NT lethal inconclusive and SW480 rerep inconclusive.
CN1CCc2nc3sc(C(=O)NCc4ccccc4)c(N)c3cc2C1 was read as KB-3-1 tox inactive, MCF10A rereplic 18.4µM, HT1080 IDH1KD tx inconclusive, KB-V1 MDR tox inactive, HT1080NT lethal inactive and SW480 rerep inactive.
`Cc1ccsc1C1NC(=O)c2c(sc3c2CCN(C)C3)N1` (configuration not stated) gave KB-3-1 tox inconclusive, MCF10A rereplic inactive, HT1080 IDH1KD tx inactive, KB-V1 MDR tox inconclusive, HT1080NT lethal inconclusive and SW480 rerep inactive.
For O=C1/C(=C\c2ccco2)SC(=S)N1c1ccc(O)cc1 the results were KB-3-1 tox inactive, MCF10A rereplic inactive, HT1080 IDH1KD tx inactive, KB-V1 MDR tox inactive, HT1080NT lethal inactive and SW480 rerep 20.6µM.
`CN1CCC(=C2c3ccccc3CCc3sccc32)CC1` gave KB-3-1 tox inactive, MCF10A rereplic inactive, HT1080 IDH1KD tx inconclusive, KB-V1 MDR tox inconclusive, HT1080NT lethal 18µM and SW480 rerep inactive.
Screening CCOc1ccc(NC(=O)c2ccccn2)cc1 returned KB-3-1 tox inconclusive, MCF10A rereplic inactive, HT1080 IDH1KD tx inconclusive, KB-V1 MDR tox 20.6µM, HT1080NT lethal inconclusive and SW480 rerep inactive.
For Cn1c(=O)c2[nH]c(CCC3CCCC3)nc2n(C)c1=O the results were KB-3-1 tox inactive, MCF10A rereplic inactive, HT1080 IDH1KD tx inactive, KB-V1 MDR tox 23µM, HT1080NT lethal inactive and SW480 rerep inactive.
`O=C(CSc1ccccc1)NNC(=O)c1ccccc1O` gave KB-3-1 tox inactive, MCF10A rereplic inactive, HT1080 IDH1KD tx inconclusive, KB-V1 MDR tox inactive, HT1080NT lethal inactive and SW480 rerep inconclusive.
For C/C(=N\OC(=O)c1ccc(Cl)cc1)c1sc(-c2ccccc2)nc1C the results were KB-3-1 tox inactive, MCF10A rereplic inactive, HT1080 IDH1KD tx inactive, KB-V1 MDR tox inactive, HT1080NT lethal inactive and SW480 rerep inactive.
For Cc1sc(N)c(C(=O)c2ccccc2Cl)c1C the results were KB-3-1 tox inactive, MCF10A rereplic inactive, HT1080 IDH1KD tx inactive, KB-V1 MDR tox inactive, HT1080NT lethal inactive and SW480 rerep inactive.
